Only some compounds are listed: those with a hit (about 3.4% of all), similar ones and a draw of the others.
Tau ThT inhib = blocks human tau fibril formation measured by thioflavin T | recombinant tau K18 P301L, heparin-induced fibrillization, ThT fluorescence | Potency, µM (doses to about 57.4 µM), inactives show at the top dose activity, negative = inhibition, usual class: inhibitors | 2.1% of 270,000 active | AID 1460; further: nearly all actives have a fitted effect of over 55% in size
Target sequence (P10636 561-689 P618L limits assumed): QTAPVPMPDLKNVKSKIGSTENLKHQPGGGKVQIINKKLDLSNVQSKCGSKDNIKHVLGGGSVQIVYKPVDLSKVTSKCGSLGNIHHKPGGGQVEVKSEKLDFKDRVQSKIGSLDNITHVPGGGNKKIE
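Using a mix of unlabeled (15 uM) and Alexa 594-labeled (0.24 uM) tau K18 P301L, heparin-triggered fibrillization over 6 hr at 37 C was scored by ThT fluorescence.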
GoLoco inh red = inhibitors of human Gai1-RGS12 GoLoco interaction (red fluorophore). P63096. Gai1:RGS12 GoLoco peptide FP, rhodamine, 10 min. Potency, µM (series often up to 61.6 µM), for inactives: at the highest dose activity, negative = inhibition, usual class: inhibitors. 0.44% of 230,000 active. AID 880; active means well fitted inhibition curve with a large enough effect, not every such curve was filed as active; inactive means no such curve, though single readings can be large or run the other way; further: nearly all actives have a fitted effect of over 30% in size
Target sequence (P63096 whole entry, looked up): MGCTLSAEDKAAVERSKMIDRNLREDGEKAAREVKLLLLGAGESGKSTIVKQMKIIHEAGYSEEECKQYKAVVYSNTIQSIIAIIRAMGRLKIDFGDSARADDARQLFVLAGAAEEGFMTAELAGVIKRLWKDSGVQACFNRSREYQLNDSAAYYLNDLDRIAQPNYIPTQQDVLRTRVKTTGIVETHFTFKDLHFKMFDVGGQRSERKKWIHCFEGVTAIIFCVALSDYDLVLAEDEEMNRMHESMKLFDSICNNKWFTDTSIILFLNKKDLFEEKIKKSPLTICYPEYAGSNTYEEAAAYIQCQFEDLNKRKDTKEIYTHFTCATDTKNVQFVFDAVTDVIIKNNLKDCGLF
JMJD2E inh = inhibitors of human JMJD2E histone demethylase | 1.6% of 230,000 active | B2RXH2 | AID 2147 | Potency, µM (series often up to 57.1 µM), for inactives: at the top dose activity change, negative = inhibition, most hits filed as inhibitors | JMJD2E catalytic domain, FDH-coupled NADH fluorescence (FDH is formaldehyde dehydrogenase);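 further: 0% = wells with enzyme and -100% = buffer wells without enzyme; nearly all actives have a fitted effect of over 50% in size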
Tau fluor counter = counter-screen for tau fibril formation inhibitors. tau K18 P301L (four-repeat tau fragment) Alexa594 fluorescence, heparin fibrillization. Potency, µM (top dose mostly 57.7 µM), without a hit: at the top dose activity change, negative = decrease. 0.93% of 280,000 active; further: nearly all actives have a fitted effect of over 55% in size
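Human K18 P301L tau (15 uM unlabeled plus 0.24 uM Alexa 594-labeled, final) in 100 mM sodium acetate pH 7 was mixed with compound and 20 uM heparin and incubated 6 hr at 37 C.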
Tau fibril FP = blocks human tau fibril formation measured by polarization; P10636; K18 P301L tau heparin fibrillization, Alexa594 FP, 6 h; Potency, µM (top dose mostly 57.7 µM), for the others: at the highest dose activity, negative = inhibition, most hits filed as inhibitors; 0.39% of 280,000 active; further: nearly all actives have a fitted effect of over 55% in size
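Human K18 P301L fragment (15 uM unlabeled plus 0.24 uM Alexa 594-labeled) in 100 mM sodium acetate pH 7 with compound, aggregation induced by 20 uM heparin for 6 hr at 37 C. ThT (30 uM) added for 1 hr, then Alexa 594 FP read.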
The depositor's hits bear a star; ? = inconclusive; · = not tested or not shown; [ ] = another dose, or the depositor's remark. Unless noted, the call rests on the fitted dose curve; in most records, active means well fitted curve in the direction sought with a large enough effect; inconclusive means small, poorly fitted or top-dose-only effect, or another doubt; inactive means no such curve, though single readings can be large; an effect the other way counts as inactive or inconclusive. Unless noted, on the % scale 0 is the no-effect control and ±100 the full control effect; potency means the concentration at half of the fitted maximal effect.

SMILES | Tau ThT inhib | GoLoco inh red | JMJD2E inh | Tau fluor counter | Tau fibril FP
COCCNC(=O)c1c(N)sc2c1CCCC2 | 28µM* | 84% | ? | -24% | ?
CC(C)(C)c1cc(NCCCn2ccnc2)n2ncc(-c3ccc(Cl)cc3)c2n1 | ? | 15% | ? | ? | ?
Cc1cccc(NC(=O)c2nc[nH]c2C(=O)N[C@@H](CC(C)C)C(=O)OCc2ccccc2)c1 | 9% | 5% | -20% | ? | 25µM*
COc1ccccc1-c1nnc(SCC(=O)c2ccc(Cl)cc2)n1-c1ccccc1 | -13% | · | · | -17% | -5%
COc1cc(C(=O)NC2CC(=O)N(c3cccc(F)c3)C2)cc(OC)c1OC (stereo not drawn) | -2% | · | · | -5% | -6%
Cc1cc(C2=CC(C)(c3cc(C)oc3C)Nc3nc(C(F)(F)F)nn32)c(C)o1 (stereo not drawn) | 28µM* | 5% | ? | -11% | ?
O=C(N/N=C/c1cccc(OCc2ccccc2)c1)c1cccs1 | ? | 12% | -12% | 25µM*[quencher] | ?
CCCN(CCC)CCCNC(=O)c1sc2nc3n(c(=O)c2c1C)CCC3 | ? | · | · | -13% | 5%
Oc1ccc(/C=N/Nc2ccc3ccccc3c2)c(O)c1 | 18µM* | 9% | ? | 20µM*[quencher] | ?
CCOc1ccc2nc(N3CCCC(C(=O)NCc4ccccc4OC)C3)sc2c1 (stereo not drawn) | ? | · | · | -19% | 4%
CCc1ccc(C(=O)/C=C/c2ccc([N+](=O)[O-])o2)cc1 | 8.9µM* | 9% | -21% | ? | ?
COc1ccc(NC(=O)Nc2cc(C(=O)NCc3ccc(C)cc3)ccc2N2CCCC2)cc1 | 6% | · | · | ? | ?
Cc1[nH]nc(Nc2ccc(Br)cc2)c1[N+](=O)[O-] | 6.3µM* | 10% | -13% | -28% | -2%
Cc1cc(C)cc(NC(=O)c2cc(C)nc3c2c(C)nn3-c2ccccc2)c1 | -7% | · | · | -14% | ?
Cc1ccccc1-c1nc(CN2CCC(C(=O)NC(C)C)CC2)c(C)o1 | 5% | · | · | -2% | 2%
Cn1nc([N+](=O)[O-])c(C(C#N)c2ccccn2)c(Cl)c1=O (stereo not drawn) | 8.9µM* | -21% | -7% | 13µM*[quencher] | ?
O=C(/C=C/c1ccccc1)Nc1ncn[nH]1 | 10µM* | 7% | -9% | -19% | ?
Cc1ccccc1Cn1cc(CCC(=O)NCc2cccc(Br)c2)c2ccccc21 | -2% | · | · | -18% | 9%
CCCCC(CC)C(=O)Nc1ccc(Nc2ccccc2)cc1 (stereo not drawn) | ? | -2% | -5% | 10µM*[quencher] | 0%
C/C(N)=C(/C#N)C(=O)CSc1nc2cc(Cl)ccc2s1 | ? | 21% | -2% | ? | ?
COc1cccc(NC(=O)Nc2nnc(N3C(C)CCCC3C)s2)c1 (stereo not drawn) | ? | 5% | -5% | 10µM*[quencher] | ?
O=C(O)c1ccc2ncsc2c1 | 6% | 8% | 14µM* | 8% | 0%
COc1ccc(C)cc1-n1c(=O)c2ccccc2c2ccccc2c1=O | ? | 4% | -17% | -6% | -6%
COc1cccc(CSc2nc3n(n2)C(CC(C)C)C(C(=O)Nc2ccccc2OC)=C(C)N3)c1 (stereo not drawn) | 7% | · | · | -10% | -17%
O=S(=O)(c1ccc(Br)cc1)c1nc(-c2ccco2)oc1SCc1ccccc1Cl | -3% | · | · | ? | -11%
SMILES | Tau ThT inhib | GoLoco inh red | JMJD2E inh | Tau fluor counter | Tau fibril FP
COc1ccccc1N1C(=O)C(Cl)=C(Nc2ccccc2O)C1=O | 13µM* | 52% | ? | ? | 28µM*
Cc1cccc(NC(=O)C(Cc2ccccc2)n2cccc2)c1C (stereo not drawn) | ? | · | · | ? | -5%
Cc1ccc(-n2ncc3c(NCc4ccccc4)ncnc32)cc1Cl | 7% | · | · | -11% | -14%
O=[N+]([O-])c1cc(Br)c(O)c(C=Nc2ccc(N3CCOCC3)cc2)c1 | 10% | 10% | 3% | 5% | 2%
CCOc1ccc(NC(=O)Nc2ccc3snnc3c2)cc1 | -6% | · | · | 5µM*[quencher] | ?
O=C1N=c2ccc(Br)cc2=C1c1sc(=S)n(NS(=O)(=O)c2ccccc2)c1O | 11µM* | -16% | 0% | 14µM*[quencher] | ?
CC(/C=C1\SC(=O)N(CC(=O)Nc2cccc(O)c2)C1=O)=C\c1ccccc1 | -27% | 5% | -8% | 6.3µM*[quencher] | 16µM*
Cc1cccc2[nH]c3c(N4CC=C(c5ccc(F)cc5)CC4)ncnc3c12 | ? | 6% | ? | 14µM*[quencher] | ?
Cc1cc(C)cc(NC(=O)C(=O)NCCc2c[nH]c3ccccc23)c1 | ? | 5% | -10% | 16µM*[quencher] | -4%
Cc1ccccc1N1C(S)=C(C#N)C(=O)NC1c1ccco1 (stereo not drawn) | 25µM* | 36% | -29% | -22% | ?
Cc1ccc(-c2cc(-c3cccc(F)c3)n[nH]2)c(O)c1 | ? | 6% | -8% | ? | ?
Cc1ccc(N2CCN(C(=S)c3ccc(-c4ccccc4[N+](=O)[O-])o3)CC2)cc1 | ? | -2% | -1% | ? | -4%
Brc1cccc(-c2n[nH]c(-c3ccccc3)n2)c1 | 14% | -13% | -5% | 12% | ?
CCOc1ccc(N=Nc2c(=O)[nH]n3c(=O)c4c([nH]c23)CCCC4)cc1 | 1.8µM* | 0% | ? | ? | -6%
CN(C)C(=S)N=Nc1[nH]c2ccccc2c1O | 16µM* | -5% | 18% | -24% | -23%
Cc1oc2ccc(O)c(CN3CCN(Cc4ccccc4)CC3)c2c1C(=O)Nc1cccc(Cl)c1C | -12% | · | · | ? | -10%
COc1cccc(C(=O)Nc2ccc3nc(N4CCN(c5ncccn5)CC4)cc(C)c3c2)c1OC | 8.9µM* | 2% | ? | -30% | 9%
COc1ccc(CNC(=O)C2CCN(c3nc4ccc(C)cc4[nH]3)CC2)cc1 | -3% | · | · | -2% | -1%
CCCCN(C)CCCNC(=O)Cn1nc(CC)n2c(cc3sc(C)cc32)c1=O | -3% | · | · | -6% | -7%
Cc1ccc(S(=O)(=O)c2nc(C(C)(C)C)oc2N2CCOCC2)cc1 | ? | -39% | ? | -16% | 40µM*
CCC1CN(C(=O)N2CCC(C(=O)O)CC2)c2cc(C)ccc2O1 (stereo not drawn) | -3% | · | · | -4% | -4%
COc1ccccc1OCC(=O)Nc1nc(-c2ccc(Br)cc2)ns1 | 3% | · | · | -16% | ?
CCOc1cc(CNc2ccc(S(N)(=O)=O)cc2)cc(Cl)c1OC | -2% | -8% | 0% | -14% | -12%
Cc1ccc(CNC(=O)C(C)n2nc(C)n3c(cc4sccc43)c2=O)cc1 (stereo not drawn) | 1% | · | · | -2% | 1%
O=S(=O)(c1ccc(Cl)cc1)N1CCN(Cc2ccc(O)c3ncccc23)CC1 | ? | 8% | 25µM* | -16% | 0%
Oc1ccc(-c2csc(-c3ccccc3)n2)cc1O | 10µM* | -6% | ? | 16µM*[quencher] | -2%
